Experimental data published in PubChem BioAssay AID448 (National Center for Advancing Translational Sciences (NCATS), 2006).
“And” between values parts separate entries of the source, which are not always exact repeats. Equal entries are not always repeated. The campaign covered roughly 65,000 compounds. About 45 (0.07%) were called active. The call rests on the fitted dose curve. Not all results are given here.

Test system: Schistosoma mansoni peroxiredoxin 2 (Prx2)
Assay: Schistosoma Mansoni Peroxiredoxins (Prx2)
Settings: S. mansoni Prx2 activity coupled to TGR/GSH (TGR is thioredoxin glutathione reductase), NADPH fluorescence loss, qHTS
Description: NIH Molecular Libraries Screening Centers Network [MLSCN]
NIH Chemical Genomics Center [NCGC]
David Williams [Illinois State University]
Schistosoma mansoni, a causative agent of schistosomiasis, resides in the bloodstream of their host up to 30 years without being eliminated by the host immune attack. One proposed survival mechanism is the production of an antioxidant "firewall" that neutralizes the oxidative assault of the host's immune attack. Schistosoma mansoni peroxiredoxins (Prx) are important parasite antioxidant proteins that play a crucial role in redox balance mechanisms. […] First, the proteins are essential for the parasite survival. […] Third, the protein(s) is amenable for study at the molecular level and can be produced in bacteria in large quantities, in soluble and active form. Inhibition of Prx activity was screened in a coupled-enzyme format with reducing equivalents being transferred from NADPH to […] intermediate via thioredoxin/glutathione reductase (TGR)-catalyzed reaction, then from thioredoxin to hydrogen peroxide via Prx-catalyzed electron transfer. A decrease in the fluorescence intensity of NADPH was used to measure the enzyme activity. Purified S. mansoni TGR and Prx were provided by Professor David L. Williams, Illinois State University.
NCGC Assay Protocol Summary:
100 mM phosphate buffer, pH 7.4, 10 mM EDTA, 0.01% Tween-20.
100 uM NADPH/25 nM TGR/700 uM GSH/50 nM Prx2 mixture in columns 1, 2, 5-48. Titration of control potassium antimonyl tartrate (PAT, from 1 mM, then 1:5) pin-transferred to lower half of column 2. Column 1 and upper half of column 2 are neutral (100% activity).
Three uL of reagents were dispensed to 1536-well Greiner black plates. Compounds and controls (20 nL) were transferred via Kalypsys PinTool. The plates were incubated for 15 min at room temperature, and then a 1 uL aliquot of 400 uM NADPH/700 uM GSH was added, immediately followed by a 1uL aliquot of 2.5 mM H2O2 (to start the reaction). The plate was transferred to ViewLux (Perkin-Elmer) High-throughput CCD imager where kinetic measurements (every 30 sec, for a total of 8 min) of NADPH fluorescence were taken using 365 nm excitation/450 nm emission filter set. During dispense, enzyme-containing reagent bottles were kept submerged into 4 deg C water bath to minimize degradation.
Keywords: NIH Roadmap, MLSCN, MLI, MLSMR, David Williams, Peroxyredoxin, Schistosoma mansoni, prx2, prx, , qHTS, NCGC
Potency means the concentration at half of the fitted maximal effect.

| SMILES | Potency |
| --- | --- |
| CN(C)CC/C=C1\c2ccccc2CSc2ccccc21 | > 57 µM (inactive) |
| COc1ccccc1CNc1ncnc2ccc(-c3ccc4c(c3)OCO4)cc12 | > 57 µM (inactive) |
| CC(C)NC(=O)N1CCC2(CC1)CCN(C(=O)c1cccn1C)CC2 | > 57 µM (inactive) |
| COc1ccccc1CNc1ccnc(-c2c(C)noc2C)n1 | > 57 µM (inactive) |
| O=C(c1cnccn1)N1CCC[C@@]2(CCN(Cc3ccncc3)C2)C1 | > 57 µM (inactive) |
| COc1ccccc1N1CCN(CCN2C(=O)c3ccccc3C(C)(C)C2=O)CC1 | > 57 µM (inactive) |
| COC(=O)N1CCC2(CCCN(Cc3ccccc3OC)C2)CC1 | > 57 µM (inactive) |
| N#C/C(=C\c1ccc(O)c(O)c1)C(=O)NCc1ccccc1 | > 57 µM (inactive) and > 11.4 µM (inactive) |
| COc1ccc(Oc2ncc3nc(-c4ccc(F)cc4)c(=O)n(C)c3n2)cc1 | > 57 µM (inactive) |
| O=C(c1csnn1)N1CCC[C@@]2(CCN(c3cccc(-c4ccccc4)c3)C2)C1 | > 57 µM (inactive) |
| Clc1ccc(C=Nc2ccc3c(c2)Cc2ccccc2-3)c(Cl)c1 | > 57 µM (inactive) |
| CC(=O)N1CCC2(CCCN(c3ncccn3)C2)CC1 | > 57 µM (inactive) |
| Cc1ccc(S(=O)(=O)NC(=O)NN2C[C@H]3CCC[C@@H]3C2)cc1 | > 57 µM (inactive) |
| COc1ccc2[nH]cc(CCNc3ncnc4ccc(-c5ccc(C(=O)N(C)C)cc5)cc34)c2c1 | > 57 µM (inactive) |
| N#C/C(=C\c1ccc(O)c(O)c1)C(N)=O | > 57 µM (inactive) |
| COC(=O)[C@@]1(Cc2ccc(F)cc2)[C@H]2c3cc(C(=O)N(C)C)n(CCc4c[nH]c5ccc(OC)cc45)c3C[C@H]2CN1C(=O)c1ccccc1 | > 57 µM (inactive) |
| CNc1ncnc2ccc(-c3cccc(NS(C)(=O)=O)c3)cc12 | > 57 µM (inactive) |
| Nc1ccc2[nH]cc(CCC(=O)O)c2c1 | > 57 µM (inactive) |
| O=c1c(-c2ccc(F)c(F)c2)nc2cncnc2n1-c1ccccc1 | > 57 µM (inactive) |
| COCCn1c(=O)c(-c2cccs2)nc2cnc(N3CCN(C)CC3)nc21 | > 57 µM (inactive) |

| SMILES | Potency |
| --- | --- |
| O=C(O)c1nccnc1C(=O)Nc1ccc(Br)cn1 | > 57 µM (inactive) |
| Cc1nc2cnc(N3CCN(C)CC3)nc2n(CCC#N)c1=O | > 57 µM (inactive) |
| COc1ccccc1N1CCN(C[C@@H]2CN3C(=O)N(C)c4ccccc4C3=N2)CC1 | > 57 µM (inactive) |
| COC(=O)[C@@]1(Cc2ccc(OC)cc2)[C@H]2c3cc(C(=O)N4CCCC4)n(Cc4ccc(C(F)(F)F)nc4)c3C[C@H]2CN1C(=O)c1ccccc1 | > 57 µM (inactive) |
| CN(C)C(=O)c1ccc(-c2cncnc2Nc2ccccc2)cc1 | > 57 µM (inactive) |
| NC(=O)c1ccc(OC[C@H](O)CN2CC=C(c3ccc(F)cc3)CC2)cc1 | > 57 µM (inactive) |
| COc1ccc2c(=O)cc(-c3ccccc3)oc2c1O | > 57 µM (inactive) |
| NCCCNCCCCN(CCCN)/[N+]([O-])=N/O | > 57 µM (inactive) |
| OCCN1CCN(CC/C=C2\c3ccccc3Sc3ccc(C(F)(F)F)cc32)CC1 | > 57 µM (inactive) |
| COCCn1c(=O)c(-c2cc(F)cc(F)c2)nc2cncnc21 | > 11.4 µM (inactive) |
| Cc1c(S(=O)(=O)O)ccc(N=Nc2c(O)c(C(=O)O)cc3ccccc23)c1Cl | > 57 µM (inactive) |
| O=C(O)CS(=O)c1ccc2c3c(cccc13)C(=O)c1ccccc1-2 (centres undefined) | > 57 µM (inactive) |
| CC(C)NC(=O)N1CC[C@@]2(CCCN(C(=O)c3cccn3C)C2)C1 | > 57 µM (inactive) |
| COC(=O)N1CCC2(CCCN(c3ccncc3)C2)CC1 | > 57 µM (inactive) |
| COCCNc1ncnc2ccc(-c3cccnc3)cc12 | > 57 µM (inactive) |
| Cc1nc2cnc(N3CCN(C)CC3)nc2n(C[C@H]2CCCO2)c1=O | > 57 µM (inactive) |
| COc1ccc2[nH]cc(CCNc3cc(-c4ccccc4CN(C)C)ncn3)c2c1 | > 57 µM (inactive) |
| COc1ccc(CNc2ncncc2-c2ccccc2OC)c(OC)c1 | > 57 µM (inactive) |
| COc1ccccc1-c1nc(N2CCN(C)CC2)c2ccccc2n1 | > 57 µM (inactive) |
| C[C@]12CC[C@@H]3C(=CCc4cc(O)ccc43)[C@@H]1CCC2=O | > 57 µM (inactive) |

| SMILES | Potency |
| --- | --- |
| CC(N)=NCc1cccc(CN)c1 | > 57 µM (inactive) |
| CN=C(NC#N)NCCSCc1nc[nH]c1C | > 57 µM (inactive) |
| ClC(Cl)(Cl)C(N1CCN(c2ccccc2)CC1)N1CCN(c2ccccc2)CC1 | > 57 µM (inactive) |
| COc1cccc(Cn2c(=O)cnc3cncnc32)c1 | > 57 µM (inactive) |
| Cc1ccc(NC(=O)c2cccc(N(C)C)c2)cc1NC(=O)c1ccc(O)cc1 | > 57 µM (inactive) |
| COc1ccc(Oc2ncc3nc(C)c(=O)n(-c4ccccc4)c3n2)cc1 | > 57 µM (inactive) |
| CC1=CC(=O)C2=C(C)C[C@H](O)[C@@H]3[C@@H](OC(=O)[C@H]3C)[C@H]12 | > 57 µM (inactive) |
| Cc1cnc(CNc2cc(-c3c(C)noc3C)ncn2)cn1 | > 57 µM (inactive) |
| COCCn1c(=O)c(-c2cc(F)cc(F)c2)nc2cnc(N3CCNCC3)nc21 | > 57 µM (inactive) |
| CCCC(C(=O)OCCN(CC)CC)(c1ccccc1)c1ccccc1 | > 57 µM (inactive) |
| O=c1cnc2cnc(Nc3ccccc3)nc2n1Cc1ccc(F)cc1 | > 57 µM (inactive) |
| O=C1C(c2ccccn2)=[N+]([O-])c2ccccc21 | > 57 µM (inactive) |
| CN(Cc1ccco1)c1ncncc1-c1ccoc1 | > 57 µM (inactive) |
| C[C@H]1O[C@@H](CC(=O)O)Cc2c1c(O)c1c(O)cc(-c3cc(=O)c4c(=O)c5c(c(=O)c=4c3=O)C[C@H](CC(=O)O)O[C@@H]5C)c(O)c1c2O | > 57 µM (inactive) |
| NS(=O)(=O)c1cc(Cl)c(Cl)c(S(N)(=O)=O)c1 | > 57 µM (inactive) |
| CCC(C)(C)N=C(NC#N)Nc1cccnc1 | > 57 µM (inactive) |
| COc1ccc(CNc2ncncc2-c2ccccc2C)c(OC)c1 | > 57 µM (inactive) |
| Cn1cc(-c2nc3cnc(N4CCNCC4)nc3n(CCc3ccccc3)c2=O)c2ccccc21 | > 57 µM (inactive) |
| CN(C)c1ccc(-c2nc(NCCN3CCOCC3)c3ccccc3n2)cc1 | > 57 µM (inactive) |
